Assays:
Assay in all cases: log2 ratio of Biotin-Ahx-Ub-VS probe labelling (fragment/DMSO); higher = less target engagement (more negative = stronger competition), active = hit call of the paper (q ≤ 0.05, log2 ratio ≤ -1)
Conditions in all cases: compound concentration: 200 uM; treatment time: 3 h
USP34 = USP34 (UniProt Q70CQ2)
In short: (§1)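 HEK293T lysate, 495 µg per sample in Tris/CHAPS/IGEPAL buffer with protease inhibitors, was treated in triplicate with fragment at 200 µM or vehicle for 3 h and then with Biotin-Ahx-Ub-VS at 0.5 µM final for 1 h. Labelled DUBs were NeutrAvidin-enriched, digested with LysC and trypsin, and run by diaPASEF LC-MS/MS. Spectronaut label-free quantities were global-median-normalised, and values are average log2 fragment/vehicle ratios by unpaired t-test on proteins with ≥2 unique peptides.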

USP36 = target: T1, USP36 (UniProt Q9P275)
T1 sequence (whole entry): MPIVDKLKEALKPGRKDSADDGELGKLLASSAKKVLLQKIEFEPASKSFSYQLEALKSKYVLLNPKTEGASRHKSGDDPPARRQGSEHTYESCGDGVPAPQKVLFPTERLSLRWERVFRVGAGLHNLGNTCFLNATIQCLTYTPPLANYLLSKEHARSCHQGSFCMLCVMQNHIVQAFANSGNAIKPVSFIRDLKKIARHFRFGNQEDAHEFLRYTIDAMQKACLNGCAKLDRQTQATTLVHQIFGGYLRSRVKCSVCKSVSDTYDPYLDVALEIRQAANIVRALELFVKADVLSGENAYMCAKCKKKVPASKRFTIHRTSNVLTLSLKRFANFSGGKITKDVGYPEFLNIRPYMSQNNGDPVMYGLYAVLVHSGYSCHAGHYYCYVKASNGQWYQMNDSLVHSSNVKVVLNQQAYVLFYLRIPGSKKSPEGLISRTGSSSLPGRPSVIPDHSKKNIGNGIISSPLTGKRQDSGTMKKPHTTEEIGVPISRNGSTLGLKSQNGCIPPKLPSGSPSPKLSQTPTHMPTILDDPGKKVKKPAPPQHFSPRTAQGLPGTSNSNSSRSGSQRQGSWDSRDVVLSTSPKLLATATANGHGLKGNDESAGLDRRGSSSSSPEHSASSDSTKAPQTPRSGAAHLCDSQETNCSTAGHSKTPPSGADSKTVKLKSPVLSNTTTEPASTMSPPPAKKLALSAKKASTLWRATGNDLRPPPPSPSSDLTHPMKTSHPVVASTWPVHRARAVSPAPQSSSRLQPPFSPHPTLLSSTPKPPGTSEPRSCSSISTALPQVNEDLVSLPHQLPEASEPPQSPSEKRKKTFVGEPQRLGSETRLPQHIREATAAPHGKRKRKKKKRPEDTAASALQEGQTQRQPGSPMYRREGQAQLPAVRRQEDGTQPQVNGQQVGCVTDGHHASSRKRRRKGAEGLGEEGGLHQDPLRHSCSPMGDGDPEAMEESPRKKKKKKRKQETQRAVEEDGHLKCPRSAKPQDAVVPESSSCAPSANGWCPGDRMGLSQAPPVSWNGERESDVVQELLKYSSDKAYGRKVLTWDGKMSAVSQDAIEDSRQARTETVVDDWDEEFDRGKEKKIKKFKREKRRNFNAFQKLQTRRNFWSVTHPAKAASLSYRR
In short: as §1

USP38 = target: T2, USP38 (UniProt Q8NB14)
T2 sequence (whole entry): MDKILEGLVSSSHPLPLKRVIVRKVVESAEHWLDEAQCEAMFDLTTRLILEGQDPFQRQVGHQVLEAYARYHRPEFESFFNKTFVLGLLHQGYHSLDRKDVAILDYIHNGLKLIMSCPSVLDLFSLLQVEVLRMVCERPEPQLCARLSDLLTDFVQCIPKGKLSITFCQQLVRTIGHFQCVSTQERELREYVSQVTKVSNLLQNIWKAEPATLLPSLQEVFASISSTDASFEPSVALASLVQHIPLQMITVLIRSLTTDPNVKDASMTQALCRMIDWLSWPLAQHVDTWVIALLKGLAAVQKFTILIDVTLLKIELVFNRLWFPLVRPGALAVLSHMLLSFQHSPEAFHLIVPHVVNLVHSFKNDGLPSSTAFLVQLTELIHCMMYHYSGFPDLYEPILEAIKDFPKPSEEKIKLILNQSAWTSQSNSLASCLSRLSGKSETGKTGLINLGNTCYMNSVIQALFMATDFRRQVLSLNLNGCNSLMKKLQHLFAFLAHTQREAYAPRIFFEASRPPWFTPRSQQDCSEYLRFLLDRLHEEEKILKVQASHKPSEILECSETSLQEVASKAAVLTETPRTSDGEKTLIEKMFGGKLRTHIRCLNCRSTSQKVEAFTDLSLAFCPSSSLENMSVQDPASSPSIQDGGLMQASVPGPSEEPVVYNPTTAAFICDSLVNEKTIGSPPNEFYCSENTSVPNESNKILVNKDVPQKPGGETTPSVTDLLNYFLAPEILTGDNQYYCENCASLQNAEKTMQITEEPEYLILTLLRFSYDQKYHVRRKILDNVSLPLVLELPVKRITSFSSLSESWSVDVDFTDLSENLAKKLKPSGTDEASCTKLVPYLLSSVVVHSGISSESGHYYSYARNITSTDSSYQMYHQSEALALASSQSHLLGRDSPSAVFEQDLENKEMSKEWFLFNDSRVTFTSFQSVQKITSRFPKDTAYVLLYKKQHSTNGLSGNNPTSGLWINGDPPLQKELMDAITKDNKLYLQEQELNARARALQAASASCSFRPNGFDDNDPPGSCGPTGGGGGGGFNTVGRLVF
In short: as §1

USP39 = target: T3, USP39 (UniProt Q53GS9)
T3 sequence (whole entry): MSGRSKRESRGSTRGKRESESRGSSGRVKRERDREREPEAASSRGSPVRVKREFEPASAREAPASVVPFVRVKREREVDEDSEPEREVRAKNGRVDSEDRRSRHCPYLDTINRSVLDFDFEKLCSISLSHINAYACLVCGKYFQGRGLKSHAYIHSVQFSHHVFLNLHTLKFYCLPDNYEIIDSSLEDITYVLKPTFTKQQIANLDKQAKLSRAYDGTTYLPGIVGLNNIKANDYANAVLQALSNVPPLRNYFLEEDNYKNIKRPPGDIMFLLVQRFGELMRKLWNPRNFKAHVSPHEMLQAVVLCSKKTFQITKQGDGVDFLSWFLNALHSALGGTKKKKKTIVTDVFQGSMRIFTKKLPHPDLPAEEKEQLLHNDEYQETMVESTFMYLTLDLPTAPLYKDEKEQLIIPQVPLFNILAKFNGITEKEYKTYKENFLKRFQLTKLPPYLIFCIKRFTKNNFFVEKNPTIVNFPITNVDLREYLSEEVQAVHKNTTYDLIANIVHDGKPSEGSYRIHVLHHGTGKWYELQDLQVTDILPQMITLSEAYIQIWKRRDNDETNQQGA
In short: as §1

USP4 = target: T4, USP4 (UniProt Q13107)
T4 sequence (whole entry): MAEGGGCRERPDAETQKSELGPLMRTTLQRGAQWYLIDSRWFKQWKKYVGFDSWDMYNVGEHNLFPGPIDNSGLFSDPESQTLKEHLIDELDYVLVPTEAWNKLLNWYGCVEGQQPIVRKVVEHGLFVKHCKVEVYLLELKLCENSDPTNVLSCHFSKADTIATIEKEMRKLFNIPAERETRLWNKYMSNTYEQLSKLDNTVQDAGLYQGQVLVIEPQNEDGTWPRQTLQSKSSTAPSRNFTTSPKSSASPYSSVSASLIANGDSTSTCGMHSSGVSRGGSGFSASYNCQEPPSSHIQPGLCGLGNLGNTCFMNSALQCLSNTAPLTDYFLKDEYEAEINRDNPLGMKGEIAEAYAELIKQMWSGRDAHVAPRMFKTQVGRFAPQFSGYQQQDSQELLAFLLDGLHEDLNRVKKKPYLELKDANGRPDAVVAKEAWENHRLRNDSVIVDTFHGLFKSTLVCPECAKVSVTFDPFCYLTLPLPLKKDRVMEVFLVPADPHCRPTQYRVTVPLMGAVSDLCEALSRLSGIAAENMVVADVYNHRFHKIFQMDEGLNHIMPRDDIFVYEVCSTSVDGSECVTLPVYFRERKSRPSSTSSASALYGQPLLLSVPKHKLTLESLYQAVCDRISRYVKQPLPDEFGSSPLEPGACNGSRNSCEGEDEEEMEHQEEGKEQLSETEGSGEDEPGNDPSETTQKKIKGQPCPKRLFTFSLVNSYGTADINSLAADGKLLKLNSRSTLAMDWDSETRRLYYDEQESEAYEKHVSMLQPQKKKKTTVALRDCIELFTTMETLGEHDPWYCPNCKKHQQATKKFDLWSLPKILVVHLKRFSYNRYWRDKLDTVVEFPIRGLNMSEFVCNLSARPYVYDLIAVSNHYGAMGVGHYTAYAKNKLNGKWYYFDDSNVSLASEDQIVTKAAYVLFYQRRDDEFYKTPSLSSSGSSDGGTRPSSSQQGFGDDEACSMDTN
In short: as §1

Measured: log2 ratio of Biotin-Ahx-Ub-VS probe labelling

Sequence of USP34 (Q70CQ2 whole entry, the tested form may be a part): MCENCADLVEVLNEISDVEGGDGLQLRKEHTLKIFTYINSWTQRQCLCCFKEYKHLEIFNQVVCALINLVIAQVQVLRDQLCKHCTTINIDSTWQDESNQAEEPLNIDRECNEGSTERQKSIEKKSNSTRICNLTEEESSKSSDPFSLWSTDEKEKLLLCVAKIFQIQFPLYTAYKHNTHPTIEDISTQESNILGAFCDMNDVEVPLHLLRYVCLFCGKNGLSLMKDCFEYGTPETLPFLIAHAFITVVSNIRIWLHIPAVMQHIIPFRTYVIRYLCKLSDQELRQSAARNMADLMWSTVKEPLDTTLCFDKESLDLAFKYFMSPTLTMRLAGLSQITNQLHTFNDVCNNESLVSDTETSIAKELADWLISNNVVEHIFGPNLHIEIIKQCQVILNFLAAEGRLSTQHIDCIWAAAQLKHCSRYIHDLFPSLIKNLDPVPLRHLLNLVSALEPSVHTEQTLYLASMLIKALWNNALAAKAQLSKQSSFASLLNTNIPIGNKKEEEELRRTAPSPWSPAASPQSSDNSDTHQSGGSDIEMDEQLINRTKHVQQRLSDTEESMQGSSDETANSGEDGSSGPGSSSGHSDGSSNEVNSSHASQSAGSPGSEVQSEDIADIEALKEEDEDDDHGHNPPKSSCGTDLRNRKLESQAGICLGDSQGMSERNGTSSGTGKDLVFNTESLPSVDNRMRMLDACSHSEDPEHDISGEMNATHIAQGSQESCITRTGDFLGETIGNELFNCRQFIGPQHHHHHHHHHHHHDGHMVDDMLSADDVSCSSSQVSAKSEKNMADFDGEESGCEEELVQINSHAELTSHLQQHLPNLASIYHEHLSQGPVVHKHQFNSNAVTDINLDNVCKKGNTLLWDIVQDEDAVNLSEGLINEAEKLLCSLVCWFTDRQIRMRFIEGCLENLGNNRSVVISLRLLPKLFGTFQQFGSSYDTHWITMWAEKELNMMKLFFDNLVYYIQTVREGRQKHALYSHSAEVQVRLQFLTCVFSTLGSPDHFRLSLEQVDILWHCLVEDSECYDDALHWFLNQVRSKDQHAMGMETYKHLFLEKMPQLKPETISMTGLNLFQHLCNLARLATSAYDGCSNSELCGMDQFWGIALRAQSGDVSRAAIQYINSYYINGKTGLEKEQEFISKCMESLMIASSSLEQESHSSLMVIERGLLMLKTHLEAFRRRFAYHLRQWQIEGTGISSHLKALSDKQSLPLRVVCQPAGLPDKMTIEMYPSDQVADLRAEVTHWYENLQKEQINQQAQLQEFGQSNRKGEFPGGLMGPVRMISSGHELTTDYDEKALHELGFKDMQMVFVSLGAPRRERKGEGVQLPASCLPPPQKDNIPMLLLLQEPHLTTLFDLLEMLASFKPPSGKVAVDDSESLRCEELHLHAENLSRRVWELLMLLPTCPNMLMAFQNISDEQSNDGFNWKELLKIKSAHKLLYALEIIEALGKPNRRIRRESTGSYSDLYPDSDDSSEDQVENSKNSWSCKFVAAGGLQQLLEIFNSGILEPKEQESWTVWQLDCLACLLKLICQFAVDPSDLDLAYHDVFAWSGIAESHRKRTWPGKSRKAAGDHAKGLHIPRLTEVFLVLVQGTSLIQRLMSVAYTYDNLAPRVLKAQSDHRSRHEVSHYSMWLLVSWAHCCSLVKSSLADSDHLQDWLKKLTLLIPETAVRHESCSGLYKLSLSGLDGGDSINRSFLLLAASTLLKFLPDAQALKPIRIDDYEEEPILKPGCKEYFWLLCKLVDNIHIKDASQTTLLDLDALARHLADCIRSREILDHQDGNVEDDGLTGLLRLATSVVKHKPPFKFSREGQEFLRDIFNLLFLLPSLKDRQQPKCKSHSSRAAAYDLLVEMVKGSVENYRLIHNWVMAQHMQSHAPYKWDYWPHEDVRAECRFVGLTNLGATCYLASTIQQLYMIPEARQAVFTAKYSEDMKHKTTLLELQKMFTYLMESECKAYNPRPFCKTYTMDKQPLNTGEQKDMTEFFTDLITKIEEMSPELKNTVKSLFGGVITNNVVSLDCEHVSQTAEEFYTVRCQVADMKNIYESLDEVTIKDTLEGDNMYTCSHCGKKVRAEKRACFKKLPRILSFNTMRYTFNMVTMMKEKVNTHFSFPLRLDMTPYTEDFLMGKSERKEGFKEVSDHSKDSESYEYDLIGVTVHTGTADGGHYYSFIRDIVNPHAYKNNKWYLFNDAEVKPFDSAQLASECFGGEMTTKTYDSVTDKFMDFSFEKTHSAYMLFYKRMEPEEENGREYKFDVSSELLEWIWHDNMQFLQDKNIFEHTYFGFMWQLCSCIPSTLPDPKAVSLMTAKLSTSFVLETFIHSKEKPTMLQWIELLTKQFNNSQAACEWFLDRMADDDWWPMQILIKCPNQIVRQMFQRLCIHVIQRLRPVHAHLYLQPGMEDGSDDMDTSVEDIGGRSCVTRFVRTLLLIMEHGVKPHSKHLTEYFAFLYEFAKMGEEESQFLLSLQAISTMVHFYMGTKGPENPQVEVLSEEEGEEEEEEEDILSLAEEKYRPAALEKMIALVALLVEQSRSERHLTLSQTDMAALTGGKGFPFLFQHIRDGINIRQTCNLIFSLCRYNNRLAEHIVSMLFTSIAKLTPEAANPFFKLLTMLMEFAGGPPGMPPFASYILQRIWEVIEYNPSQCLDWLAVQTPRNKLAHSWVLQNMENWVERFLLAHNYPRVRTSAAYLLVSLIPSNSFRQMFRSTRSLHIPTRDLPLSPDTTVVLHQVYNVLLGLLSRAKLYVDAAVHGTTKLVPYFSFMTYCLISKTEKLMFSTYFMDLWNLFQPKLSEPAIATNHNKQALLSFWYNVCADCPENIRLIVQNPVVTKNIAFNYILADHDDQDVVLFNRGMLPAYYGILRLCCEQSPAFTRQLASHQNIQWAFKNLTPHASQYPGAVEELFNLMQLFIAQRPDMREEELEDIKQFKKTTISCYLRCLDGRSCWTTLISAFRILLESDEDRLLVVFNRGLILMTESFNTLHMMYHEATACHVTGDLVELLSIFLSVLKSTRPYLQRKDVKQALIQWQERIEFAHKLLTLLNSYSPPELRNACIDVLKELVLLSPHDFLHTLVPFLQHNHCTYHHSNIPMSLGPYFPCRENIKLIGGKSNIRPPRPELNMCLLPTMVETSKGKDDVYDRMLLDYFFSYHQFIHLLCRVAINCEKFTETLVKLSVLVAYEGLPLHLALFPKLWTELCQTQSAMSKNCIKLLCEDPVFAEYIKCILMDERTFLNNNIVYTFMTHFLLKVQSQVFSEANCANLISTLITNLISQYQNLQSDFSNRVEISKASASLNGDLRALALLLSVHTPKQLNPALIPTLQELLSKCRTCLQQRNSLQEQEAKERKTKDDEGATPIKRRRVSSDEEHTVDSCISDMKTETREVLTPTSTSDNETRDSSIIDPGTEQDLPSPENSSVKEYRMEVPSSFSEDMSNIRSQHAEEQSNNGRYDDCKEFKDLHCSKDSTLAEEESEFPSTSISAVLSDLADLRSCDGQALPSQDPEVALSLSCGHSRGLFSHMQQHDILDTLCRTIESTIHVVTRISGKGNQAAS

O=C(CCl)NC(Cn1ccccc1=O)c1ccccc1 (stereo not given)
inactive: USP34 -0.106 | USP36 0.132 | USP38 -0.000312 | USP39 -0.0137 | USP4 -0.127
